Screening results from PubChem.
Sampled rows, rich in hits. Any-hit rate of the full collection: about 2.3%.
M1 ag parental: counter-screen for M1 agonists: effect in parental CHO-K1 cells. Fluo-8 calcium fluorescence; scaled to maximal ATP response, vehicle zero. activation, % at 3 µM. 360,000 compounds, 0.48% hits. AID 602248; in the data active = activation above about 15%;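 note: untransfected CHO-K1 host cells lacking M1 receptor as counterscreen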
CHRM1 PAM: positive allosteric modulators of human M1 muscarinic receptor | CHO-K1 hM1, Fluo-8 calcium fluorescence, ACh EC20; 0% = ACh EC20, 100% = maximal ACh | activation, % at 3 µM | 360,000 compounds, 0.088% hits | AID 588819; in the data active = activation above about 19%, passing the limit was not always enough
Target sequence (P11229 whole entry, looked up): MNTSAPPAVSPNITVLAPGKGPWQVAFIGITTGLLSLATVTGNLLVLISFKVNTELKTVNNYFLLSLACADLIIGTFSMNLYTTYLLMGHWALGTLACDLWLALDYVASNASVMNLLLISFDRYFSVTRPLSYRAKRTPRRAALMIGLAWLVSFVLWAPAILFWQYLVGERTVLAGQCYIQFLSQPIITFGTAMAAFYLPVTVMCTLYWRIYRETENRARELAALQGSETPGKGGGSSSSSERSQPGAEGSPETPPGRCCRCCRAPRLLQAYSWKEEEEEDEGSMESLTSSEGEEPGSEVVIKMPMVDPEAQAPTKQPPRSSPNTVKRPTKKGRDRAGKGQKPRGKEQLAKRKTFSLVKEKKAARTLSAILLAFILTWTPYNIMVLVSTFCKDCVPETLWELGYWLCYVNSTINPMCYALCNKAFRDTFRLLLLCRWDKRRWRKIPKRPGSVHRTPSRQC
M1 ag: activates human CHRM1 receptor. AID 588814. 360,000 compounds, 0.33% hits. CHO-K1 hM1, Fluo-8 calcium fluorescence, agonist mode; 0% DMSO, 100% acetylcholine EC100. activation, % at 3 µM;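 active = activation above the run's mean compound activation plus 3 SD, cut at about 16% in these data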;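 note: peak over basal fluorescence ratio within a 140 s kinetic read after compound addition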
CHRM1 antagonist: blocks human M1 muscarinic receptor; CHO-K1 hM1, Fluo-8 calcium fluorescence, ACh EC80 antagonist; inhibition, % at 3 µM; AID 588852; 360,000 compounds, 1.3% hits; P11229;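 active = percent inhibition above its own plate's cutoff, namely the mean of that plate's compound wells plus 3 SD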;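 note: peak over basal fluorescence ratio during 140 s after agonist addition; 0% = ACh EC80 plus DMSO and 100% = DMSO alone without agonist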
CHO-K1 Ca antag: nonselective inhibitor or artifact in parental CHO-K1 cells; ATP-induced calcium, Fluo-8 fluorescence; inhibition, % at 3 µM; 360,000 compounds, 0.6% hits;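 active = inhibition above a per-plate cutoff, the plate's mean sample inhibition plus 3 SD, cut at about 24% in these data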;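 note: 0% = DMSO plus EC80 ATP and 100% = DMSO alone without ATP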
CHO-K1 Ca PAM: nonselective activator or artifact in parental CHO-K1 calcium assay; ATP EC20, Fluo-8 calcium fluorescence; 0% at ATP EC20, 100% at ATP max; AID 602247; 360,000 compounds, 0.02% hits; activation, % at 3 µM;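 active = activation above the run cutoff, the mean activation of all test compounds plus 3 SD, cut at about 40% in these data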;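 note: peak over basal fluorescence ratio in a 140 s read after ATP addition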
* = called active by the depositor.

SMILES | M1 ag parental | CHRM1 PAM | M1 ag | CHRM1 antagonist | CHO-K1 Ca antag | CHO-K1 Ca PAM
CC1(C(=O)Nc2cccc(OC(F)(F)F)c2)Cc2c(-c3cccc(C(N)=O)c3)ccnc2O1 (stereo unspecified) | 7 | 3 | 0 | -7 | -14 | 23
S=C1N(c2ccccc2)C(c2ccc(Br)cc2)N2CCCN12 (stereo unspecified) | 1 | -28 | -7 | 100* | -5 | 14
COc1ccc(/C=N/n2c(C3CCCCC3)n[nH]c2=S)c(OC)c1 | 2 | 8 | 0 | -10 | -18 | 15
CC[n+]1c(/C=C/N(C)c2ccccc2)n(-c2ccccc2)c2ccc(-c3nc4ccccc4s3)cc21 | 6 | -30 | -6 | 98* | 34* | -2
CN1OC[C@@H]2CN(S(=O)(=O)c3cccc4ccccc34)[C@H](c3ccc(-c4ccccc4)cc3)C[C@@H]21 | 0 | 25* | 5 | -34 | -11 | 7
Cc1ccc(N=C2C(=S)N(c3ccc(C)cc3)C(=N)N2/N=C/c2ccc(Cl)cc2)cc1 | 0 | 1 | -5 | 3 | 3 | 10
CC(NC(=O)c1cc(S(=O)(=O)N2CCOCC2)ccc1N1CCCC1)c1ccc(Cl)c(Cl)c1 (stereo unspecified) | 0 | 0 | -7 | 0 | -13 | 18
COc1ccc(N2CCN(C(CNC(C)=O)c3ccc4c(c3)OCO4)CC2)cc1 (stereo unspecified) | 0 | 15 | 1 | -5 | -4 | -14
Cc1nn(-c2ccccc2)c(C)c1NC(=O)COc1cc(F)ccc1[N+](=O)[O-] | 18* | -9 | 1 | 11 | 11 | -23
CCc1ccc(Nc2n[n+](-c3ccccc3)c(-c3c(Cl)cccc3Cl)s2)cc1 | 21* | -26 | 19* | 49* | 8 | -3
O=S(=O)(c1cc(C(F)(F)F)ccc1Cl)N1CCN(c2ncnc3ccccc23)CC1 | 12 | -14 | 1 | 39* | 15 | -13
CC(=O)c1cnc(Nc2ccccc2)s1 | 1 | 9 | -4 | -1 | -5 | 20
CC1CCN(Cc2ccc(NC(=O)C3CCN(c4nnc(-n5cccc5)s4)CC3)cc2)CC1 | 0 | -35 | -14 | 97* | -6 | 6
Cc1nn(C(C)C)c(C)c1CN1CCCC(C(=O)c2cccc(OC(C)C)c2)C1 (stereo unspecified) | 1 | -29 | -10 | 37* | 11 | -5
CC(=O)Nc1sc2c(c1C(c1ccccn1)N1CCN(C)CC1)CCCC2 (stereo unspecified) | 0 | -21 | -5 | 48* | 1 | -7
O=C1CSC(c2ccccn2)N1c1ccc(C(F)(F)F)cc1 (stereo unspecified) | 0 | 7 | -7 | -10 | 16 | -15
CCN(CC)S(=O)(=O)c1ccc(Oc2ccccc2)c(N)c1 | 5 | 8 | -1 | -2 | -9 | 9
COc1cccc(-c2cnc3c(NC=O)cc(-c4ccncc4)cn23)c1 | 2 | 0 | -6 | -7 | -5 | 10
COc1cccc2c1OC1(C)CC2NC(=O)N1c1cccc(C(=O)Nc2ccc3c(c2)OCCO3)c1 (stereo unspecified) | 3 | -13 | -1 | 28* | 14 | 1
COC1OC2COC(c3ccccc3)OC2C2OC12 (stereo unspecified) | 1 | 11 | -2 | -23 | -6 | 5
CC(Sc1ncnc2sc(-c3ccccc3)cc12)C(=O)NCC1CCCO1 (stereo unspecified) | 0 | -4 | -5 | 4 | 11 | -16
Cc1ccc(C(OCC(O)CNCc2ccc(F)cc2)c2ccccc2)cc1 (stereo unspecified) | 17* | 3 | 7 | 8 | 36* | 12
C[C@@]12C(=O)N(c3ccc(F)cc3)C(=O)N1[C@@H]1c3ccccc3OC[C@@H]1[C@H]2c1ccccc1 | 0 | 9 | 0 | 3 | -3 | -13
CC1CCCCC12NC(=O)N(CC(=O)c1ccc3c(c1)OCO3)C2=O (stereo unspecified) | 0 | 9 | 3 | -12 | 32* | -20
CC(=O)Nc1ccc(NC(=O)C(C)OC(=O)/C(C#N)=C/c2ccc(N(C)C)cc2)cc1 (stereo unspecified) | 3 | 4 | 10 | 28* | 1 | 22
CCn1nc(C)c(CN2CCCC(C(=O)c3cccc(OC(C)C)c3)C2)c1C (stereo unspecified) | 6 | -31 | -11 | 95* | -2 | 10
CC(C)CN(C(=O)COC(=O)CSc1ccccc1F)c1c(N)n(Cc2ccccc2)c(=O)[nH]c1=O | 1 | 8 | -2 | -11 | 61* | -7
Cc1ccc2cc3cc(C(=O)NCCCN4CCCC4=O)oc3nc2c1 | 0 | -7 | -5 | 15 | 0 | -8
Cc1ccc(C(=O)NCC(=O)OCC(=O)Nc2cc(S(=O)(=O)N3CCOCC3)ccc2C)cc1 | 1 | 6 | -2 | -11 | -2 | 3
